# From PubChem BioAssay (NCATS)
# Several values for one entry are separate records, joined by “and”; a condition that tells them apart may be missing. Equal entries are not always repeated. Inconclusive results are not listed. More than one record can exist for a structure, and the calls need not agree. Activity calls are given as the source filed them. Unless noted, the rule behind the calls is not given here.
# What was measured:
# [1] = qHTS profiling for inhibitors of Plasmodium falciparum (HB3) proliferation (AID 743324; active = well fitted curve in the direction sought with a large enough effect; an effect the other way counts as inactive or inconclusive;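 note: 100% = DMSO vehicle wells and 0% = artemisinin-treated control wells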); settings: Plasmodium falciparum HB3 blood-stage proliferation; at 28.7 µM (top of the series) unless noted
# Method in brief: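 SYBR Green fluorescence (485 ex/535 em) of lysed cultures, incubated overnight at room temperature in the dark, quantifies parasite DNA. Infected erythrocytes at 0.3% parasitemia and 2.5% hematocrit were exposed 72 h; values normalized to DMSO and 0.29 uM artemisinin controls.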
# [2] = qHTS profiling of the MIPE4 collection as inhibitors of Plasmodium falciparum (3D7) proliferation (AID 743344);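 note: scaled between DMSO vehicle wells and 0.29 µM artemisinin as full inhibition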; settings: P. falciparum 3D7 in erythrocytes, SYBR Green DNA fluorescence, 72 h; at 28.5 µM (top of the series) unless noted
# Method in brief: (§1)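 Parasite DNA was quantified by SYBR Green I fluorescence (ex 485, em 535 nm) after overnight lysis in saponin/Triton buffer at room temperature. Cultures at 0.3% parasitemia and 2.5% hematocrit were first exposed to compound for 72 h at 37 C; signals were normalised to artemisinin (0.29 uM) and vehicle wells.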
# [3] = qHTS profiling of the MIPE4 collection as inhibitors of Plasmodium falciparum (DD2) proliferation (AID 743345); settings: P. falciparum Dd2 in erythrocytes, SYBR Green DNA, 72 h; at 28.5 µM (top of the series) unless noted
# Method in brief: as §1
# [4] = qHTS profiling of the MIPE4 collection as inhibitors of Plasmodium falciparum (DD2) proliferation (Rep 2) (AID 743346); settings: P. falciparum Dd2 in erythrocytes, SYBR Green DNA, 72 h; at 28.5 µM (top of the series) unless noted
# Method in brief: as §1
# [5] = qHTS profiling of the MIPE4 collection as inhibitors of Plasmodium falciparum (HB3) proliferation (AID 743347);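 note: plate controls were DMSO vehicle wells for no effect and artemisinin wells for full effect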; settings: P. falciparum HB3 in erythrocytes, SYBR Green DNA, 72 h; at 28.5 µM (top of the series) unless noted
# Method in brief: as §1
# [6] = High-throughput drug toxicity screening in the BPDCN cell line Gen2.2 (AID 1224824); settings: Gen2.2 BPDCN cells; at 45.8 µM (top of the series) unless noted
# Method in brief: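 Seed 500 exponentially growing Gen2.2 cells/well; add compounds by pin tool; incubate 48 h, 37 °C, 5% CO2; add CellTiter-Glo, 15 min RT; read luminescence. % activity vs DMSO (100%) and bortezomib (0%).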
# [7] = High-throughput drug toxicity screening in the BPDCN cell line Cal-1 (AID 1224825); settings: Cal-1 BPDCN cell viability, qHTS; at 45.8 µM (top of the series) unless noted
# Method in brief: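 Percent activity derived from CellTiter-Glo luminescence, scaling DMSO to 100% and 9.2 uM final bortezomib to 0%. BPDCN Cal-1 cells (500/well, RPMI plus 10% FBS) incubated with compounds 48 hours at 37C before reading.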
# [8] = qHTS Screen of the MIPE 4.0 Collection Against Ewings Sarcoma (RDES) (AID 1259252; active = well fitted curve in the direction sought with a large enough effect; an effect the other way counts as inactive or inconclusive; note: nearly all actives have a fitted effect of over 35% in size; note: potency is the fitted concentration of half-maximal effect)
# Method in brief: (§2)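 After a 4 h attachment period in RPMI/5% FBS, cells were pin-dosed with test compounds; DMSO served as negative and 9.2 uM bortezomib (final) as positive control. Luminescent CellTiter-Glo signal at 48 h defined viability.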
# [9] = qHTS Screen of the MIPE 4.0 Collection Against Ewings Sarcoma (EW8) (AID 1259255; active = well fitted curve in the direction sought with a large enough effect; an effect the other way counts as inactive or inconclusive; note: nearly all actives have a fitted effect of over 35% in size; note: potency is the fitted concentration of half-maximal effect;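 for viability: 100% = DMSO-treated cells and 0% = medium-only wells without cells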)
# Method in brief: as §2
# [10] = qHTS assay for measurement of the activity of small molecule inhibitors on Zika virus induced Caspase-3 activity in human astrocytoma cells (AID 1224859; active = well fitted curve in the direction sought with a large enough effect; an effect the other way counts as inactive or inconclusive;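 note: plate controls were ZIKV-infected untreated cells for no effect and uninfected cells for full effect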)
# Method in brief: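 Luminescent caspase-3/7 read-out (30 min reagent, room temperature) in human SNB-19 cells infected 6 h with ZIKV (2 FFU/cell) after 1 h compound pre-incubation; Data were normalised to uninfected and infected wells.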
# [11] = qHTS Screen of the MIPE 4.0 Collection Against Ewings Sarcoma (TC71) (AID 1259253; active = well fitted curve in the direction sought with a large enough effect; an effect the other way counts as inactive or inconclusive; note: nearly all actives have a fitted effect of over 40% in size; note: potency is the fitted concentration of half-maximal effect)
# Method in brief: as §2
# [12] = qHTS Screen of the MIPE 4.0 Collection Against Ewings Sarcoma (TC32) (AID 1259256; active = well fitted curve in the direction sought with a large enough effect; an effect the other way counts as inactive or inconclusive; note: nearly all actives have a fitted effect of over 45% in size; note: potency is the fitted concentration of half-maximal effect)
# Method in brief: as §2
# [13] = Identifying Small Molecule Inhibitors of Pancreatic Cancer Stem Cells (Panc1, Spheroid) (AID 1259359; active = well fitted curve in the direction sought with a large enough effect; an effect the other way counts as inactive or inconclusive;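 note: compound exposure lasted 48 h before reading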; note: potency is the fitted concentration of half-maximal effect)
# Method in brief: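 Monolayer and spheroid cultures are compared. Spheroids form over 14 days in stem cell medium on hydrogel-coated low-attachment plates, then are exposed to compound for 48 h before CellTiter-Glo luminescence.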
# [14] = Identifying Small Molecule Inhibitors of Pancreatic Cancer Stem Cells (SN12C, Spheroid) (AID 1259360; active = well fitted curve in the direction sought with a large enough effect; an effect the other way counts as inactive or inconclusive; note: potency is the fitted concentration of half-maximal effect;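 for viability (% of control): 100% = DMSO-treated cells and 0% = wells without cells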); settings: Potency: SN12C spheroid viability
# Method in brief: (§3)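 Viability is scored by CellTiter-Glo luminescence 48 h after dosing, expressed as percent activity against vehicle and no-cell references. Spheroid formats rely on cells cultured 14 days in stem cell media beforehand.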
# [15] = Identifying Small Molecule Inhibitors of Pancreatic Cancer Stem Cells (A278, Adherent) (AID 1259361; active = well fitted curve in the direction sought with a large enough effect; an effect the other way counts as inactive or inconclusive;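 note: viability read after 48 h compound exposure; nearly all actives have a fitted effect of over 35% in size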)
# Method in brief: (§4)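 Adherent (2D) versus sphere (3D) formats; spheres generated 14 d in SCM beforehand. Compound transferred by pin tool after 4 h, 48 h incubation, CellTiter-Glo endpoint.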
# [16] = Identifying Small Molecule Inhibitors of Pancreatic Cancer Stem Cells (A2780, Spheroid) (AID 1259357; active = well fitted curve in the direction sought with a large enough effect; an effect the other way counts as inactive or inconclusive;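 note: compound exposure lasted 48 h before the ATP luminescence read; 100% = DMSO treated cells and 0% = wells without cells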); settings: Potency: A2780 spheroid viability
# Method in brief: as §3
# [17] = Identifying Small Molecule Inhibitors of Pancreatic Cancer Stem Cells (SN12C, Adherent) (AID 1259358; active = well fitted curve in the direction sought with a large enough effect; an effect the other way counts as inactive or inconclusive;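 note: cell survival measured after 48 h of compound exposure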)
# Method in brief: as §4
# [18] = qHTS assay for measurement of the activity of small molecule inhibitors on Zika virus induced Caspase-3 activity in human iPSC derived neural progenitor cells (hNPCs) (AID 1224857; active = well fitted curve in the direction sought with a large enough effect; an effect the other way counts as inactive or inconclusive; note: % of control where 0% means no effect; nearly all actives have a fitted effect of over 65% in size)
# Method in brief: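 Percent inhibition of virus-induced caspase-3/7 luminescence (Caspase-Glo), scaled between uninfected cells and Zika-infected cells. hNPCs received compound 1 hr before ZIKV at 2 FFU/cell, with 6 hours infection at 37 C.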
# [19] = P-glycoprotein substrates identified in KB-3-1 adenocarcinoma cell line, qHTS therapeutic library screen (AID 1346986; active = well fitted curve in the direction sought with a large enough effect; an effect the other way counts as inactive or inconclusive; note: nearly all actives have a fitted effect of over 60% in size;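 note: potency is the fitted concentration of half-maximal effect; potency is for cytotoxicity meaning loss of cell viability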)
# Method in brief: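 Dose-response cytotoxicity, KB-3-1 vs P-gp-high KB-8-5-11, no colchicine in assay medium. Read: CellTiter-Glo at 72 h.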
Compound,"remaining proliferation (% of control), lower = more inhibition [1] [%]","parasite growth, % of DMSO control [2] [%]","parasite growth remaining, % of DMSO control (lower = more inhibition) [3] [%]","parasite growth, % of control (lower = inhibition) [4] [%]","growth, % of control [5] [%]","cell viability, % of control (lower = more cytotoxic) [6] [%]",viability (% of control) [7] [%],Potency [8],Potency [9],Potency [10],Potency [11],Potency [12],Potency [13],Potency [14],IC50 (viability decrease) [15],Potency [16],Potency [17],Potency [18],Potency [19]
Cc1csc(-c2nnc(Nc3ccc(Oc4ncccc4-c4ccnc(N)n4)cc3)c3ccccc23)c1,51.2,38.3,81.1,47.8,26.8,24.7,13.3,29.6 nM (active),5.9 nM (active),,,,,,,,,,
O=C(O)C1=CO[C@@H](O[C@@H]2O[C@H](CO)[C@H](O)[C@H](O)[C@H]2O)[C@@H]2C(CO)=CC[C@H]12,,99.8,96.1,,103,78.1,23.1,,inactive,inactive,16600 nM (active),inactive,,,,,,,
CC1=C(C(=O)Nc2cc3cn[nH]c3cc2F)C(c2ccc(C(F)(F)F)cc2)CC(=O)N1 (stereo unspecified),,5.13,8.5,,5.72,88.7,58,1480 nM (active),inactive,inactive,,inactive,,,,,,,
COc1c(C)cnc(Cn2cnc3c(Cl)nc(N)nc32)c1C,9.05,28.9,49.8,31.8,21.1,9.9,18.7,187 nM (active),,,,132 nM (active),inactive,264 nM (active),93.5 nM (active),,,,
CCCCC(F)(F)[C@@]1(O)CC[C@H]2[C@H](CC(=O)[C@@H]2CCCCCCC(=O)O)O1,,77.3,99.5,70.3,83,92.5,106,2640 nM (active),3320 nM (active),inactive,,2960 nM (active),,,,,,,
O=C1C(CCC(O)c2ccc(F)cc2)C(c2ccc(O)cc2)N1c1ccc(F)cc1 (stereo unspecified),64.8,33.5,77,,33.2,88.9,93.3,,inactive,inactive,,inactive,,inactive,,inactive,inactive,,
CC(C)=CCCC(C)=CCCC(C)=CCCC(C)=CCCC(C)=CCCC(C)=CCCC(C)=CCCC(C)=CCCC(C)=CCO,,95.7,17.5,99.4,100,132,,inactive,inactive,inactive,inactive,,,,,,,inactive,
CN(C)c1ccc(-c2nc3ncc(Cl)c(N4CCN(CC(=O)Nc5nccs5)CC4)c3[nH]2)cc1,,6.94,9.69,,2.92,3.51,8.53,,16600 nM (active),inactive,18700 nM (active),,,,,,,,inactive
Cc1ccc(C(=O)N(CCCN)[C@@H](c2nc3cc(Cl)ccc3c(=O)n2Cc2ccccc2)C(C)C)cc1,0.0585,4.61,7.03,13.3,,4.1,,1.7 nM (active),,inactive,1.9 nM (active),inactive,3 nM (active),,4.7 nM (active),,,inactive,
Cn1cnc(-c2cc3nccc(Oc4ccc(NC(=S)NC(=O)Cc5ccccc5)cc4F)c3s2)c1,,8.29,23.6,28.5,12,131,8.37,20900 nM (active),,inactive,,18700 nM (active),,,,,,,
CN(C)c1nc(Cc2ccc(NC(=O)c3ccc(C(F)(F)F)cc3)cc2)nc(N(C)C)c1CC(=O)O,,88.9,90.9,,95.1,204,132,inactive,inactive,inactive,,inactive,,,,,,,inactive
CN1CCN(c2cccc(Nc3nc4c(-c5ccc(S(C)(=O)=O)cc5)cccn4n3)c2)CC1,,11.4,11.3,11.4,10.2,83,50.9,3720 nM (active),5900 nM (active),inactive,,2350 nM (active),,,,,,,inactive and 23.1 µM (active)
CC1CCN(c2cc(N3CCN(C)CC3)ccc2NC(=O)c2cc(C#N)c[nH]2)CC1,,39.9,80.6,36.9,,107,104,26400 nM (active),,inactive,,,,,,,,,
Cc1cccc2c1CC[C@H](CN1CCC(c3c(Cl)cccc3Cl)CC1)C[C@@H]2O,,8.94,,25,9.19,140,43.1,,14800 nM (active),,5900 nM (active),,,,,,,,
